Screening data: PubChem, National Center for Advancing Translational Sciences (NCATS)
Most compounds without a hit are left out; they make up all but 20% or so of the library.
HCMV antiviral – human cytomegalovirus inhibition | HFF cells, HCMV-luciferase reporter, 72 h; stronger effect = lower value | activity change, negative = inhibition, % at 57.5 µM | hit rate 4.5% among 410,000; in the data active means activity change below about -60%; inconclusive means no clear call, values can overlap the other calls; inactive means above about -39%; further: on the % scale 0 is the no-effect control and ±100 the full control effect
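Two-dose cell screen: HFF monolayers treated with compounds and infected with luciferase-expressing HCMV at 1 PFU/cell, 72 h at 37C, then lysed for luciferase measurement.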
CHX counter – counter-screen for Shiga toxin inhibitors: cycloheximide protein synthesis inhibition; hit rate 12% among 300,000; max response, %; AID 2314; cell reporter, cycloheximide protein synthesis inhibition counterscreen; in the data active means max response mostly above about 13%, no sharp cut-off; inactive means mostly below about 14%; further: read at 38.3 µM for the half of the compounds with a filed dose; 0% is about no effect
Pf growth 48h – inhibits P. falciparum growth in the first generation, 48 h; P. falciparum luciferase growth in erythrocytes, 48 h; Potency, µM (highest dose often 28.7 µM), for inactives: top-dose activity change, negative = inhibition, usual class: inhibitors; hit rate 5.9% among 310,000; AID 504832; further: potency means the concentration at half of the fitted maximal effect; on the % scale 0 is the no-effect control and ±100 the full control effect
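Growth was read as firefly luciferase luminescence after a 48 h, 37 C, 5% CO2 exposure of compounds to reporter-bearing P. falciparum cultures (0.1% parasitemia, 2% hematocrit final) in Albumax-supplemented RPMI 1640.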
Pf growth 96h – P. falciparum growth inhibition at 96 hours; P. falciparum luciferase reporter growth, 96 h; hit rate 6.9% among 320,000; Potency, µM (doses to about 28.7 µM), inactives show at the top dose activity change, negative = inhibition, hits mostly inhibitors; further: potency means the concentration at half of the fitted maximal effect; on the % scale 0 is the no-effect control and ±100 the full control effect
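P. falciparum expressing integrated firefly luciferase, in erythrocytes at 2% hematocrit, 0.05% parasitemia, incubated with compounds 96 h at 37 C, 5% CO2. Growth inhibition read as loss of luminescence; two-generation exposure targets delayed-death apicoplast inhibitors.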
Shiga inhibitor – inhibitors of Shiga toxin in Vero cells | AID 2315 | inhibition, % at 38.7 µM | Vero cells, Shiga toxin protein synthesis inhibition reporter | hit rate 9.2% among 290,000; in the data active means inhibition mostly above about 28%, no sharp cut-off; inactive means mostly below about 43%; further: 0% is about no effect
The depositor's hits bear a star; ? = inconclusive; . = no result given; + = active, no number; ! = not active in a repeat; [ ] = dose if it differs, or a comment. Unless noted, the call rests on the fitted dose curve; in most records, active means well fitted inhibition curve with a large enough effect; inconclusive means small, poorly fitted or top-dose-only effect, or another doubt; inactive means no such curve, though single readings can be large or run the other way.

SMILES	HCMV antiviral	CHX counter	Pf growth 48h	Pf growth 96h	Shiga inhibitor
CCn1cc(C(=O)NCc2cccnc2)c2cc(OC)c(OC)cc2c1=O	-1	-1	23%	2.1µM*	-8
O=C(c1ccc2c3c(cccc13)CC2)C1CCCN(Cc2ncc[nH]2)C1 (stereo not drawn)	-4	-2	?	17%	-2
O=C(NCCc1ccccc1)c1ccc(NC(=O)c2cccnc2)cc1	11	23*	-11%	-16%	37*
CCOc1ccc2nc(NC(=O)/C=C/c3ccc4c(c3)OCO4)sc2c1	?	-2	16%	174%	-11
C/C(=N\Nc1ccccc1C(=O)O)c1ccncc1	35	18*	114%	152%	43*
CCN1C(=O)C2C(C1=O)N1C(c3cccs3)C3C(=O)N(CC)C(=O)C3N1C2c1cccs1 (stereo not drawn)	-5	-3	?	156%	-1
CC(=O)COc1ccc2cc(-c3ccccc3)c(=O)oc2c1	107	42*	468%	6%	73*
Fc1cccc(Cl)c1CNc1ccc(N2CCCC2)cc1	-29	29*	?	23%	22
COCCCNC(=S)Nc1ccc(C)cc1[N+](=O)[O-]	-4	20*	-3%[5.75 µM]	9%	55*
COc1ccccc1NC(=O)Nc1ccc(CC#N)cc1	-30	25*	95%	82%	43*
O=C(O)c1ccccc1C(=O)c1ccc(F)c(F)c1	12	.	.	.	.
COc1ccc(C/C(C)=N/NC(=S)Nc2ccc(Cl)cc2)cc1	-15	-2	35%	32%	1
COc1ccc(N2C(=O)CC(c3ccccc3)C2=O)cc1 (stereo not drawn)	3	6	4%	17%	-3
Fc1ccc(C(Nc2ccccn2)c2c[nH]c3ccccc23)cc1 (stereo not drawn)	82	-2	?	?	-5
N#C/C(=C/c1ccc(Sc2nc3ccccc3[nH]2)o1)c1cccc(Br)c1	-85*	4	.	-98%	17
CCOC(=O)c1cc2c(ccc3nc(C)c(C)c32)[nH]c1C	-17	11	?	-3%	11
CC(NCc1ccccc1)c1ccccc1O (stereo not drawn)	-10	-3	1.7µM*	10µM*	-2
COc1cc(-c2oc3cc(O)cc(O)c3c(=O)c2O)ccc1O	.	48*!	.	.	49*
Cc1ccc(C)c(S(=O)(=O)NC2CCSC2=O)c1 (stereo not drawn)	-6	.	-27%	19%	.
COc1ccc(-c2nn(-c3ccccc3)cc2C(=O)Nc2nccs2)cc1	-23	-3	?	13%	-13
Cc1cccc(OCc2cc(=O)n3c4c(sc3n2)CCCC4)c1C	11	.	.	.	.
CCOc1ccc(NC(=O)CCc2c(C)nc3nc(-c4cc(OC)cc(OC)c4)nn3c2C)cc1	10	.	.	.	.
CCCOC1CCCN(C(=O)c2ccc(OC3CCN(C(=O)COC)CC3)cc2)C1 (stereo not drawn)	18	8	9%	?	43
O=C(c1cccc2ccccc12)N1CCC(N2CCN(c3ccccc3)CC2)CC1	64	-3	?	41%	-14
Cc1sc2nc(SCc3nc4ccccc4[nH]3)n(Cc3ccco3)c(=O)c2c1C	20	2	-30%	74%	22
SMILES	HCMV antiviral	CHX counter	Pf growth 48h	Pf growth 96h	Shiga inhibitor
Cn1c(SCC(=O)c2ccccc2)nnc1-c1cccnc1	4	54*	?	14%	67*
COC(=O)c1cccc(N2C(=O)C[C@](Sc3ccc(OC)cc3)(C(=O)N3CCN(c4ncccn4)CC3)[C@H]2c2ccc(OC)cc2)c1	-25	.	.	.	.
CCN(CC(=O)Nc1ccccc1C(F)(F)F)C(=O)CN1C(=O)NC2(CCCC2)C1=O	-11	.	-9%	14%	.
CCCOC(=O)C1=C(C)NC2=C(C(=O)CC(C)(C)C2)C1c1cccnc1 (stereo not drawn)	-11	-4	?	10µM*	-4
CC(C)[C@H](NC(=O)[C@@H]1CSC2c3ccccc3C(=O)N21)C(=O)N1CCCCC1 (stereo partly drawn)	15	2	?	?	-4
COc1ccc(OC)c(NC(=O)CN2C(=O)C3(OCCCO3)c3ccccc32)c1	27	-4	-27%	5.2µM*	11
Cc1cc(NC(=O)c2ccc(C)c([N+](=O)[O-])c2)no1	14	31	41%	?	32*
COc1ccc2cc3cc(C(=O)NCC4COc5ccccc5O4)oc3nc2c1 (stereo not drawn)	-24	40*	?	-2%	36
COc1cc2c(cc1NC(=O)Nc1ccccc1)oc1ccccc12	-28	1	-10%	28%	20
Cc1ccccc1OCC(=O)NNC(=O)Nc1ccc(Cl)cc1	-37	12	26%	49%	16
Cc1c(Br)c([N+](=O)[O-])nn1CC(=O)N1CCCc2ccccc21	5	14	26%	2.3µM*	28
O=C(NCCO)c1cc2c([nH]c3ccccc32)c(-c2ccccc2)n1	69	-2	5%	-10%	-5
COc1ccc(NC(=S)N2CCN(S(=O)(=O)c3ccc(F)cc3)CC2)cc1	-13	12	?	?	-11
CN(C)S(=O)(=O)Nc1cccc(-c2cn3c(n2)SCC3)c1	0	-3	7%	20%	2
CCn1c(NCc2ccccn2)nc2ccccc21	10	21*	?	?	21
NS(=O)(=O)c1ccc(CCNC(=O)CCCC2=NS(=O)(=O)c3ccccc3N2)cc1	52	-3	0%	5.2µM*	-18
COc1ccc(N(C(=O)CNC(=O)c2cccs2)C(C(=O)NCC2CCCO2)c2ccc(OC)c(OC)c2)cc1 (stereo not drawn)	-4	-3	?	?	-6
O=C(O)Cc1c(C(=O)O)nnn1-c1ccc(Cl)cc1Cl	-66*	-4	?	12%	12
C/C(=N/N1CCN(c2ccccc2)CC1)c1cccc([N+](=O)[O-])c1	?	33*	0%	4%	64*
Cn1c(-c2ccccc2)cnc1NCc1cc2c(cc1[N+](=O)[O-])OCO2	-33	53*	-1%	?	60*
CCOc1cc(C(=O)N2CCC(CC3CC(c4cccc(Br)c4)=NO3)(C(=O)NCC3CCCCC3)CC2)cc(OCC)c1OCC (stereo not drawn)	93	-2	0.37µM*	?	-7
Cc1c(C2Nc3ccccc3NC3=C2C(=O)CC(C)(C)C3)cnn1C (stereo not drawn)	52	8	?	5.9µM*	12
CC(=O)OCc1nc2ccccc2s1	59	29*	133%	362%	92*
Cc1nc(-c2ccc(F)cc2)sc1CCNC(=O)C(=O)Nc1ccc2c(c1)OCO2	10	.	.	.	.
O=C(O)c1ccc(/C=C(\c2nc3ccccc3[nH]2)c2nc3ccccc3s2)cc1	-31	30*	6%	8%	40*
CCOc1ccccc1NC(C)C(=O)NC(=O)NC1CCCCC1 (stereo not drawn)	-15	.	?	13µM*	.
O=C(Nc1scc(-c2ccc(F)cc2)c1C(=O)O)c1ccco1	-20	56*	27%	.	92*
COc1ccc(-c2nc(SCC(=O)NC3CCCCC3)n[nH]2)cc1	-23	24*	1%	?	20
O=C(NCCc1ccccn1)c1ccc(OC(F)F)cc1	46	25*	311%	472%	75*
